Data taken from PubChem BioAssay AID588335 (The Scripps Research Institute Molecular Screening Center, 2011).
Out of some 360,000 compounds screened, about 4,500 (1.2%) were called active. This is one part of a sample in which actives are shown more often than they occur. Cut-off read from the data, not from the text of the source: active = inhibition above about 30%; inactive = the rest.

Experiment: inhibition of GDH and TPI enzymes – biochemical, absorbance, full deck, artefact control for M. tuberculosis FBA inhibitor project, primary screen (AID 588335);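 note: 0% = DMSO wells and 100% = wells lacking the enzyme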
Conditions: GDH-TPI coupled enzyme counterscreen, NADH absorbance; at 4.8 µM; active compounds read high

Structure (SMILES) | inhibition
CCOC(=O)c1c(/N=C/c2cc(C)ccc2O)sc2c1CCC2 | 9.89% (inactive)
CCCCOc1ccc(Cl)cc1CSc1nncn1N | -8.67% (inactive)
CCOC(=O)N1CCN(C(=O)CSc2nnc(-c3c[nH]c4ccccc34)n2CCOC)CC1 | 21.3% (inactive)
CN1CCC(=NNC(=O)CN(c2cccc(Cl)c2)S(C)(=O)=O)CC1 | 3.59% (inactive)
CC1(C)C[C@H]2C3=CCC4[C@@]5(C)CC[C@H](O)[C@](C)(CO)C5CC[C@@]4(C)[C@]3(C)C[C@@H](O)[C@@]2(CO)[C@@H](O)[C@@H]1O (some centres not stated) | 8.82% (inactive)
O=C(O)C1=CCCN(CCON=C(c2ccccc2)c2ccccc2)C1 | -4.66% (inactive)
O=C(COC(=O)CCC(=O)c1cccs1)NCc1ccco1 | 5.96% (inactive)
CN(C(=O)CCNC(=O)Cn1ccc2ccccc2c1=O)c1ccc(Br)cc1 | 1.56% (inactive)
CCCOc1cccc(C(=O)Nc2nnn(CCC)n2)c1 | 3.11% (inactive)
CCCc1ccc(C(O)c2ncc(-c3cccc(OC)c3)[nH]2)cc1 (configuration not stated) | -5.36% (inactive)
COc1ccc2nc(NC(=O)c3ccc(Br)s3)sc2c1 | 32.7% (active)
O=C(Nc1cnccn1)c1cccnc1 | -10.2% (inactive)
O=C(NCCCN1CCN(c2ccc(F)cc2)CC1)Nc1ccc([N+](=O)[O-])cc1 | 21.2% (inactive)
COc1cccc(/C=C/C(=O)Nc2ccc3c(c2)OCCO3)c1 | 9.4% (inactive)
COc1ccc(N2C(=O)/C(=C\c3ccco3)N=C2SCC(N)=O)cc1Cl | 8.83% (inactive)
CCOC(=O)c1sc(N(Cc2ccccc2)C(=O)CN2C(=O)CN(C)C2=O)nc1C | -10.6% (inactive)
CC(C)(C)c1csc(NC2=NS(=O)(=O)c3ccccc32)n1 | 36.1% (active)
COc1ccc(CC2c3cc(OC)c(OC)cc3CC[N+]2(C)CCC(=O)OCCCCCOC(=O)CC[N+]2(C)CCc3cc(OC)c(OC)cc3C2Cc2ccc(OC)c(OC)c2)cc1OC (configuration not stated) | -11.1% (inactive)
COc1cc2c(cc1OC)/C(=C/C(=O)c1ccc(NC(C)=O)cc1)NCC2 | 14% (inactive)
CCC(C)(C)c1ccc(Oc2ccc(NC(=O)COC(=O)C3=COCCO3)cc2)cc1 | -7.05% (inactive)
Cc1ccccc1N1CC(C(=O)Nc2ccc3c(c2)OCO3)CC1=O (configuration not stated) | 7.55% (inactive)
CCOC(=O)Cn1c(=O)n(Cc2ccc(OC)cc2)c(=O)c2cccnc21 | 5% (inactive)
CC1CN/C(=C\C(=O)c2ccc(Br)cc2)C(=O)N1 (configuration not stated) | 33.3% (active)

Structure (SMILES) | inhibition
O=C(Nc1cc(F)ccc1F)c1ccc2c(=O)n3c(nc2c1)CCC3 | 5.36% (inactive)
O=C(CN1CCOCC1)N1CCCc2c1c(=O)oc1ccc(OCc3ccccc3)cc21 | 31.5% (active)
COc1ccc(S(=O)(=O)NC(C)C(=O)NCc2ccncc2)cc1Cl (configuration not stated) | -4.46% (inactive)
CCOc1ccc2[nH]c(=O)c(CN(CCCO)C(C)=O)cc2c1 | 10.1% (inactive)
COC(=O)Cc1cnc(NC(=O)CSc2nc(C(C)C)cc(=O)[nH]2)s1 | -1.15% (inactive)
CN(C)/C=C1\C=C(c2ccccc2)OC1=O | 17.7% (inactive)
COc1ccc(-c2cc(=O)c3c(O)cc(O[C@@H]4O[C@H](CO[C@@H]5O[C@@H](C)[C@H](O)[C@@H](O)[C@H]5O)[C@@H](O)[C@H](O)[C@H]4O)cc3o2)cc1O | 37.8% (active)
CCOC(=O)c1c(CC(C)C)csc1/N=C/C1=C(O)CCCC1=O | -3.83% (inactive)
O=C(/C=C/c1ccc(Cl)c([N+](=O)[O-])c1)c1ccc(O)cc1 | 40.7% (active)
CNC(=S)N/N=C/c1ccc(OCc2ccccc2)c(Br)c1 | 3.82% (inactive)
COc1ccc(NC(=O)NCCN2CCN(c3ccc(C)cc3)CC2)c(Cl)c1 | 32.2% (active)
O=C(COC(=O)/C=C/c1cn(-c2ccccc2)nc1-c1cccnc1)Nc1ccc(Cl)cc1Cl | -1.11% (inactive)
Brc1ccc(CN2CC[C@H]3C=CCc4cccc(c43)C2)cc1 | 6.9% (inactive)
CCCCc1ccc(S(N)(=O)=O)cc1 | 1.6% (inactive)
COc1ccc([C@H]2CC(=O)C=C(/C=C/c3ccc(Cl)cc3)C2)cc1 | 2.59% (inactive)
Cc1cc(NC(=O)/C=C/C(=O)N(c2ccccc2C)C(C(=O)NC2CCCC2)c2ccc(F)cc2)no1 (configuration not stated) | 15.8% (inactive)
O=C(CNC(=O)c1ccc(Br)o1)NCC1CCCO1 (configuration not stated) | -4.74% (inactive)
COc1ccccc1-c1cnn2c(N3CCOCC3)cc(C)nc12 | 8.82% (inactive)
CCOC(=O)N1CCC(NC(=O)C(C)n2c3ccccc3c3cnn(C)c(=O)c32)CC1 (configuration not stated) | 1.24% (inactive)
Cn1c(=NC(=O)c2ccco2)sc2cccc(F)c21 | 51% (active)
Cc1ccc(/C=N/NC(=S)NC2CCCCC2)o1 | 32.4% (active)
Cn1c(CC(=O)NNC(=O)c2ccccc2F)nc2ccccc21 | -6.69% (inactive)
O=C(N/N=C/c1cc(Br)c(O)c([N+](=O)[O-])c1)C(O)(c1ccccc1)c1ccccc1 | 79.3% (active)

Structure (SMILES) | inhibition
O=C1Nc2ccc([N+](=O)[O-])cc2C1=Nc1cccc(CO)c1 | 15.1% (inactive)
CCN(CC)c1ccc(/C=N/NC(=O)CNC(=O)c2cccs2)cc1 | 31.4% (active)
CCN(CC)c1ccc(C(=O)OCC(=O)c2ccco2)cc1 | 31.4% (active)
COc1ccc2[nH]c(C(=O)N/N=C/c3cc(OC)c(OC)c(OC)c3)cc2c1 | 63% (active)
CSCC[C@H](NC(=O)NCc1cccs1)C(=O)O | -3.14% (inactive)
O=C(O)c1ccc(NN=CC2=C(N3CCOCC3)/C(=C/c3ccccc3)CC2)cc1 | 22.9% (inactive)
CCOc1cc(/C=C2\SC(N3CCCCC3)=NC2=O)ccc1O | 24.1% (inactive)
CC(C)n1c(SCC(=O)Nc2ccccc2N2CCCCC2)nc2c1c(=O)n(C)c(=O)n2C | 2.5% (inactive)
Cc1ccc(/C=N/NC(=O)COc2ccccc2-c2ccccc2)cc1 | 5.68% (inactive)
O=C(/C=C/c1ccco1)Nc1ccc(Oc2ccccc2)cc1 | 38% (active)
c1ccc2[nH]c(-c3nc4ccccc4[nH]3)nc2c1 | 36.1% (active)
S=C(NCC1CCCO1)N1CCN(c2ccc(Cl)c(Cl)c2)CC1 (configuration not stated) | -2.84% (inactive)
CCCSc1nc2sc3c(c2c(=O)n1-c1ccc(OC)cc1)CCN(C)C3 | 14.5% (inactive)
COc1cc(Nc2nc3ccc(Cl)cc3n3cnnc23)cc(OC)c1OC | -2.21% (inactive)
Cc1[nH]n(C)c(=O)c1N=Nc1ccc(S(C)(=O)=O)cc1 | 33.3% (active)
Cc1c(NC(=O)C(=O)N/N=C/c2cccs2)c(=O)n(-c2ccccc2)n1C | 6.43% (inactive)
O=C(CSc1ccc(/C=N/NC(=O)c2cccc(F)c2)o1)Nc1ccccc1 | 33.1% (active)
O=C(NCc1cccs1)c1ccc2c(c1)ncn2C1CCCC1 | -1.75% (inactive)
COc1cc(OC)c(C(=O)NNC(=O)c2ccc(NS(=O)(=O)c3cccs3)cc2)cc1OC | 12.8% (inactive)
CC(N=Cc1nc(-c2ccccc2)oc1O)c1ccccc1 (configuration not stated) | 46.8% (active)
COC(=O)c1ccc(NC(=O)C23CC4CC(C2)CC(n2cnc(Cl)n2)(C4)C3)cc1 | 7.31% (inactive)
CN1C(CC(=O)Nc2ccc(Br)cc2)c2ccccc2CC1(C)C (configuration not stated) | 2.84% (inactive)
CN(Cc1ccccc1)C(=O)COC(=O)/C=C/c1ccc2c(c1)OCO2 | 35% (active)

Structure (SMILES) | inhibition
Cc1onc(-c2ccccc2)c1-c1nnc(COC(=O)c2ccc(N(C)C)cc2)o1 | 16.8% (inactive)
Cc1noc(C)c1COc1ccc2ccc(=O)oc2c1 | 6.47% (inactive)
CC1(C)CC(O)C(CCC(O)c2ccccc2)C(C)(C)N1 (configuration not stated) | 11.8% (inactive)
CCOC(=O)C(CC)Sc1ncnc2c1nnn2-c1ccc(F)cc1 (configuration not stated) | 11.2% (inactive)
COc1ccc(S(=O)(=O)N(C)CC(=O)Nc2ccc3c(c2)OCCO3)cc1OC | 5.05% (inactive)
Cc1ccc(/C=N/NC(=O)c2cc3ccccc3cc2O)o1 | 34.5% (active)
CC(=O)c1sc(N/N=C/c2ccc(C(C)C)cc2)nc1C | 8.98% (inactive)
CC1(C(=O)Nc2cccc(Oc3ccccc3)c2)CCN1Cc1ccccc1Cl (configuration not stated) | 11.5% (inactive)
CCOC(=O)c1ccccc1NS(=O)(=O)c1c(C)nc2sccn2c1=O | 15% (inactive)
COc1ccc(N)cc1NC(=O)CN1CCOCC1 | -1.77% (inactive)
CC(NCC(=O)Nc1ccccc1C(=O)NC1CC1)c1ccccc1Cl (configuration not stated) | -5.56% (inactive)
Cc1ccccc1CCNC(=O)C1CCC(=O)N(Cc2ccc(Cl)cc2)C1 (configuration not stated) | -2.1% (inactive)
CN(C)CCCOc1ccc(-c2ccc3nccn3c2)cn1 | 6.19% (inactive)
Cn1c(-c2ccc(C(=O)c3ccccc3)s2)nc2ccccc21 | 38.1% (active)
CCN(CC)C(=O)C1CCCN(Cc2cccc(Cl)c2)C1 (configuration not stated) | 11.3% (inactive)
Cc1ccc(C(=O)Nc2c(C#N)c(C)c(C)n2Cc2ccccc2)cc1 | -3.02% (inactive)
Cc1cccc(S(=O)(=O)N(C)C[C@H]2OCc3cnnn3CCCC(=O)N([C@@H](C)CO)C[C@H]2C)c1 | -13.4% (inactive)
O=C(CNCc1cccs1)Nc1cc(S(=O)(=O)N2CCCC2)ccc1Cl | 2.39% (inactive)
COc1ccc(C(=O)Oc2ccc(-c3nnco3)cc2)cc1S(=O)(=O)N1CCOCC1 | 7.83% (inactive)
O=C(NCCCN1CCCCC1)C1CCCN(c2ncnc3c2nc2n3CCCCC2)C1 (configuration not stated) | -16.5% (inactive)
Cc1noc(NS(=O)(=O)c2ccc(NC(=O)C34CCC(CC3)C4)cc2)c1C | -6.12% (inactive)
COCCNC(=S)N(CCc1c(C)[nH]c2ccc(C)cc12)Cc1cccnc1 | 0% (inactive)
CCc1nn(CCCC(=O)Nc2ccc(C)cc2C)c(=O)c2cc3occc3n12 | 5.68% (inactive)
